Holding throughout (assay): NCI-60 one-dose screen, 48 h (100 = growth as untreated, 0 = no growth, -100 = all killed)
Holding throughout (details): 10 µM unless noted

The test system of assay [1] is SK-MEL-2 melanoma.
In assay [2] the test system is SN12C renal.
Assay [3] concerns UO-31 renal.
Assay [4] relates to TK-10 renal.
Assay [5] has as its system ACHN renal.
In assay [6] the test system is CAKI-1 renal.
The test system of assay [7] is A498 renal.
For assay [8], the system named is CCRF-CEM leukemia.
Assay [9] deals with MOLT-4 leukemia.
Assay [10] relates to SR leukemia.
The test system of assay [11] is RPMI-8226 leukemia.
Assay [12] has as its system OVCAR-8 ovarian.
In assay [13] the test system is OVCAR-5 ovarian.
Assay [14] relates to OVCAR-4 ovarian.
For assay [15], the system named is SK-OV-3 ovarian.
The subject of assay [16] is IGROV1 ovarian.
For assay [17], the system named is OVCAR-3 ovarian.
Assay [18] deals with HS 578T breast.
Assay [19] concerns NCI/ADR-RES ovarian.

This is part of a sample that, as a whole, favours compounds with a hit. Of some 83,000 tested, about 20% had one in any assay.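 Activity criterion: percent growth below 10, measured after cells in 96-well plates were exposed to a single compound concentration for 48 hours.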 Unmarked numbers belong to inactive results. Activity calls are given as the source filed them.

Take `O=C1c2cc3c(cc2-c2c1c1ccc(F)cc1c(=O)n2C[C@H](O)[C@@H](O)[C@H](O)CO)OCO3`: the growth in [1] is -27.2% (active); in assay [2] it was 4.69% (active); in assay [3], -21.3% (active); in assay [4] it was -0.938% (active); in [5] it was -42.9% (active); in [6], -7.09% (active). The growth in [7] was -78.8% (active); in assay [8], 5.88% (active); in [9], -6.28% (active); in assay [10], 0.151% (active); in assay [11], -0.286% (active); in [12] it was 0.0181% (active). Also, the growth in assay [13] is -29.8% (active); in assay [14] it was 15.4%; in assay [15], -20.8% (active); in [16], 17.7%; in assay [17] it was -20.3% (active); in assay [18], 0.229% (active). The growth in [19] was 4.78% (active).

In the case of `C=C(C)C1CC(O)C2(C)CCCC3C2C1CC(C)C3(C)CC/C(C)=C/C(O)C1CCC(=O)c2c(OC)cc(OC)cc21` (configuration not stated), the growth in [1] was 65.8%; in assay [2], 59.2%; in [3], 47.6%; in assay [4], 55.6%; in assay [5], 41.1%; in assay [6], 48.5%. In addition, the growth was 9.01% (active) in assay [7]; 25.7% in assay [8]; 21.7% in assay [9]; 26.6% in [10]; 6.09% (active) in assay [11]; 41.6% in assay [12]. Moreover, the growth in assay [13] is 86.9%; in assay [14], 23.3%; in assay [15], 51%; in assay [16], 50.9%; in [17], 32.7%; in assay [18], 61.6%. Further, in assay [19], the growth is 45.9%.

In the case of `Cc1cc(Nc2ccc(C)c(Cl)c2)n2nc(C(F)(F)F)nc2n1`, the growth was 60.8% in [1]; 22.1% in assay [2]; -43.2% (active) in [3]; -32.3% (active) in [4]; -2.48% (active) in [5]; -35.5% (active) in assay [6]. The growth in assay [7] was 91.9%; in [8], 62%; in assay [9], 74.1%; in [10], 60.6%; in assay [11] it was 51.6%; in [12], 30.8%. Further, the growth in [13] is 55.4%; in assay [14], -62.7% (active); in [15], -50.5% (active); in assay [16], 15.1%; in assay [18], 28.7%.

Turning to `COc1cc(Nc2cc(C)nc(N3CCN(c4ccnc5cc(Cl)ccc45)CC3)n2)cc(OC)c1`, the growth in assay [1] is 26%; in assay [2], 0.314% (active); in assay [3], -9.39% (active); in assay [4], 17.9%; in [5], 7.48% (active); in [6] it was 10.8%. Also, the growth in [7] is -12.5% (active); in assay [8], 5.29% (active); in assay [9], 5.97% (active); in assay [10], -4.09% (active); in [11] it was -13.5% (active); in assay [12] it was 12.7%. The growth in assay [13] is 24.8%; in assay [14] it was 34.5%; in assay [15], 15.4%; in assay [16], -22.9% (active); in assay [17], 6.15% (active); in assay [18], 18.2%.

In the case of `C=CC(=O)Nc1cccc(-c2nc(SC)nc(Nc3cccc(OC)c3)c2C#N)c1`, the growth was 71.2% in [1]; 44.6% in assay [2]; 42.3% in assay [3]; 78.9% in [4]; 45.7% in assay [5]; 44.9% in assay [6]. Further, the growth in [8] is 57.5%; in [9], 39.5%; in [11] it was 40%; in assay [12] it was 42%; in assay [13] it was 103%; in assay [14] it was 62.5%. Also, the growth in [15] is 73.5%; in assay [16], 65.9%; in assay [18] it was 49.3%; in assay [19], 49.2%.

Turning to `Cn1ncc2c(=O)nc3c(-c4ccccc4)n[nH]n3c21`, the growth in assay [1] is 112%; in assay [2] it was 99.5%; in assay [3], 97.1%; in [4], 99.5%; in assay [5], 116%; in assay [6], 74.4%. For the same compound, the growth was 112% in assay [7]; 127% in assay [8]; 99.6% in assay [9]; 113% in assay [10]; 123% in assay [11]; 99.8% in assay [12]. Besides, the growth was 109% in [13]; 100% in [14]; 103% in assay [15]; 95.4% in [17]; 108% in assay [18]; 105% in assay [19].

Regarding `CC1SC(c2ccc(N(C)C)cc2)N(NC(=O)C(O)(c2ccccc2)c2ccccc2)C1=O` (configuration not stated), the growth in [1] was 104%; in assay [2], 110%; in assay [3] it was 47.7%; in [4] it was 89.4%; in assay [5], 94%; in assay [6], 91.2%. The growth in assay [7] is 101%; in assay [8] it was 65.1%; in [9], 72%; in assay [10], 90%; in assay [11] it was 60.1%; in assay [12], 77.4%. For the same compound, the growth in assay [13] is 104%; in assay [14], 95.7%; in assay [15], 97.6%; in assay [16], 80.5%; in assay [17], 95%; in assay [18] it was 103%. Moreover, the growth in assay [19] was 95%.

On to `COc1cc(C(=O)Oc2ccccc2OC(=O)c2cc(OC)c(OC)c(OC)c2)cc(OC)c1OC`, for which the growth in [1] is 115%; in assay [2] it was 98.4%; in assay [3] it was 84.5%; in assay [4], 98.4%; in [5], 93.9%; in assay [6] it was 91.6%. Moreover, the growth is 108% in assay [7]; 97.2% in assay [8]; 114% in assay [9]; 103% in assay [10]; 76.2% in [11]; 92.1% in assay [12]. Also, the growth in [13] was 97.4%; in assay [14] it was 105%; in [15] it was 84.9%; in [16] it was 101%; in [17], 97.7%; in assay [19], 95.7%.

Consider `CS(=O)(=O)c1ccc(-n2nc(-c3ccc(Br)cc3)c3ccccc3c2=O)cc1`, for which the growth is 107% in [1]; 102% in assay [2]; 67.9% in [3]; 105% in assay [4]; 95.9% in assay [5]; 98.7% in [6]. Besides, the growth in [7] is 81.3%; in [8] it was 97.1%; in assay [9], 94%; in assay [10] it was 110%; in [11], 99.8%; in [12], 100%. Also, the growth in assay [13] is 108%; in assay [14], 97.8%; in assay [15], 94.3%; in assay [16] it was 109%; in assay [17] it was 102%; in assay [18], 100%.
